# Source: PubChem BioAssay
# rTrxR1 inhibitor = qHTS Assay for Inhibitors of Mammalian Selenoprotein Thioredoxin Reductase 1 (TrxR1): qHTS | recombinant rTrxR1, NADPH fluorescence consumption, selenite substrate | Thioredoxin reductase 1, cytoplasmic (Rattus norvegicus), O89049 | 390,000 tested, 1% active | Potency, µM (titrated, usually from 114 µM), most hits filed as inhibitors; further: nearly all actives have a fitted effect of over 65% in size
#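 Rat TrxR1 (90 nM in the dispensed reagent) was pre-reduced with 400 uM NADPH for 5 min at room temperature, then incubated with compound for 15 min. After 400 uM selenite was added, NADPH fluorescence (Ex 340/Em 450 nm) was followed for 8 min.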
# GALK inh = qHTS Assay for Inhibitors of Human Galactokinase (GALK) | Purified GALK, Kinase-Glo residual ATP luminescence | 270,000 tested, 0.007% active | Potency, µM (highest dose often 57.5 µM), hits mostly inhibitors | AID 1868, 2009
# Target sequence (P51570 whole entry, looked up): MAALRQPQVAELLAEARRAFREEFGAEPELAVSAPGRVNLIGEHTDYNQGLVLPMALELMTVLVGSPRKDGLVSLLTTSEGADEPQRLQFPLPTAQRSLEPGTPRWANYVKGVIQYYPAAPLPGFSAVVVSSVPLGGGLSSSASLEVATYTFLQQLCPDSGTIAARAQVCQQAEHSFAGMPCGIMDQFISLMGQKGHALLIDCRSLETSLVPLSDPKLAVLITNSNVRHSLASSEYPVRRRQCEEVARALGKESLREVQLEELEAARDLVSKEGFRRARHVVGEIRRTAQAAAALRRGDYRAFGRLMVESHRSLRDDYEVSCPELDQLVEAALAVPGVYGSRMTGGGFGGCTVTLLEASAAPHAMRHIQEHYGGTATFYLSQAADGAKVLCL
#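 Galactose (100 uM) and ATP (35 uM) were turned over by 5 nM GALK for 1 h at RT. Kinase-Glo Plus then converted the remaining ATP into a luminescent signal.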
# TrxR1 substrate = qHTS Assay for Substrates of Mammalian Selenoprotein Thioredoxin Reductase 1 (TrxR1): qHTS; Thioredoxin reductase 1, cytoplasmic (Rattus norvegicus), O89049; 390,000 tested, 0.01% active; purified TrxR1 substrate turnover, NADPH consumption readout; Potency, µM (series often up to 114 µM); further: nearly all actives have a fitted effect of over 50% in size
#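 Rat TrxR1, dispensed at 90 nM, was prereduced with 400 uM NADPH (final) for 5 min at ~22 deg C, then incubated with compound 15 min before 400 uM selenite. A first-read NADPH fluorescence drop versus no-compound background flagged substrates.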
# USP1-UAF1 inh = Inhibitors of USP1/UAF1: Primary Screen. Potency, µM (top dose mostly 57.1 µM), hits mostly inhibitors. Ubiquitin carboxyl-terminal hydrolase 1 (Homo sapiens), O94782. recombinant USP1/UAF1, Ub-Rhodamine cleavage fluorescence. 390,000 tested, 0.23% active; further: nearly all actives have a fitted effect of over 60% in size
#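 USP1/UAF1 complex (1 nM) preincubated 15 min at room temperature with compound, then Ub-Rho substrate (150 nM final) added. Kinetic fluorescence at 480/540 nm over 6 reads at 60 s intervals; 50 mM HEPES pH 7.8, 0.5 mM EDTA, 0.1 mg/ml BSA, 1 mM TCEP, 0.01% Tween-20.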
# FBPA coupling cs = qHTS Assay for Inhibitors of Fructose-1,6-bisphosphate Aldolase from Giardia Lamblia: Coupling assay counterscreen; coupling enzyme system counterscreen, AmpLite Red fluorescence; activity change, negative = inhibition, % at 58.2 µM, hits read low; 290,000 tested, 0.67% active; AID 2472, 2010; in the data active means activity change below about -30%
#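 Fluorescence at 525 nm excitation and 598 nm emission measured inhibition of the coupled detection system without aldolase. Compounds (at 57.5 uM final) were preincubated 10 min at room temperature with coupling enzyme reagent before a 20 min substrate/AmpLite Red step.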
# Hits are given with their value; - = inactive; ? = inconclusive; . = no result given; ! = not confirmed by another sample; [ ] = dose if it differs, or a comment. Rows were chosen to be rich in hits. Some 1.5% of all compounds tested hit in one or more screens of this group. Unless noted, the call rests on the fitted dose curve; in most records, active means well fitted curve in the direction sought with a large enough effect; inconclusive means small, poorly fitted or top-dose-only effect, or another doubt; inactive means no such curve, though single readings can be large; an effect the other way counts as inactive or inconclusive.
SMILES,rTrxR1 inhibitor,GALK inh,TrxR1 substrate,USP1-UAF1 inh,FBPA coupling cs
CCOC(=O)/C(=N/Nc1ccc(OC)cc1)N1CCCc2ccccc21,-,-,-,-,-42.1
O=C(c1cc2ccccc2[nH]1)c1cc2cc(O)ccc2[nH]1,-,.,-,.,.
CSCC[C@H](NC(=O)[C@H](CC(C)C)NC(=O)[C@H](Cc1c[nH]c2ccccc12)NC(=O)[C@H](CCC(N)=O)NC(=O)[C@@H](NC(=O)[C@H](Cc1ccccc1)NC(=O)[C@H](CC(=O)O)NC(=O)[C@H](CCC(N)=O)NC(=O)[C@H](C)NC(=O)[C@H](CCCNC(=N)N)NC(=O)[C@H](CCCNC(=N)N)NC(=O)[C@H](CO)NC(=O)[C@H](CC(=O)O)NC(=O)[C@H](CC(C)C)NC(=O)[C@H](Cc1ccc(O)cc1)NC(=O)[C@H](CCCCN)NC(=O)[C@H](CO)NC(=O)[C@H](Cc1ccc(O)cc1)NC(=O)[C@H](CC(=O)O)NC(=O)[C@H](CO)NC(=O)[C@@H](NC(=O)[C@H](Cc1ccccc1)NC(=O)[C@@H](NC(=O)CNC(=O)[C@H](CCC(N)=O)NC(=O)[C@H](CO)NC(=O)[C@@H](N)Cc1cnc[nH]1)[C@@H](C)O)[C@@H](C)O)C(C)C)C(=O)N[C@@H](CC(N)=O)C(=O)N[C@H](C(=O)O)[C@@H](C)O,.,.,.,.,-
CCN1C(=O)/C(=C/C=C2/Sc3ccccc3N2CCO)SC1=S,-,-,-,-,-
COc1ccc(/C=N/Nc2cc(OC)ncn2)cc1,-,-,-,-,-
CN(C)c1cccc(-c2nnc(SCC(=O)NCc3ccco3)n2C)c1,-,.,-,.,.
Fc1ccc(Nc2nc3nonc3nc2Nc2cccc(C(F)(F)F)c2)cc1,-,.,-,-,.
CSc1nc(SCCO)c2sc3nc(-c4ccco4)c4c(c3c2n1)CC(C)(C)OC4,56µM,-,-,-,-
C=CCc1cccc(/C=N/NC(=O)CN2CCN(Cc3ccccc3)CC2)c1O,.,.,.,.,-
CC(C)(C)n1ncc2c(=O)n(Cc3ccc(Cl)cc3C(F)(F)F)cnc21,-,.,-,.,.
CC(=O)N1CCN(C(=O)CC2OC(=O)c3ccccc32)CC1 (stereo not given),2.5µM,-,-,-,-
O=C(Cc1ccccn1)c1ccc(Cl)cc1,-,.,-,-,.
COc1ccc(-c2nc(S(=O)(=O)c3ccccc3)c(N3CCOCC3)o2)cc1,39.8µM,-,-,-,-
FC(F)(F)c1cnc(Sc2nc3nccc(-c4ccc(Cl)cc4)n3n2)c(Cl)c1,-,-,-,-,-55
O=[N+]([O-])c1ccc(N2CCCC2)c([N+](=O)[O-])c1,.,.,.,-,.
Cc1ccc(C(C[N+](=O)[O-])c2c(C)[nH]n(-c3ccccc3)c2=O)cc1 (stereo not given),?,-,-,?,-32.3
CCN(CC)CCN(C(=O)CCOc1ccccc1)c1nc2c(F)cc(F)cc2s1,11µM,-,-,-,-
CCOC(=O)C(=Cc1ccccc1)C(=O)OCC,.,.,.,.,-
COc1ccc(C2Nc3ccccc3C(=O)N2c2ccc(Cl)cc2)cc1COc1ccc(NC(C)=O)cc1 (stereo not given),-,.,-,.,.
Cc1nc2c(nc1C)C(=O)c1ccccc1C2=O,-,.,-,?,.
CCOc1cc(CNc2ccc(O)cc2)cc(Br)c1OCc1ccccc1,-,.,-,-,.
C=CCN1[C@@H](C(C)C)COCCS1(=O)=O,-,.,-,.,.
CC[C@]1(c2cccc(C)c2)C(=O)N(C(=O)OC)N1C(=O)OC,1.6µM,.,-,-,-
CCCCn1c(N)c(N(CCOC)C(=O)c2cc(-c3ccco3)nc3ccccc23)c(=O)[nH]c1=O,50µM,.,-,-,.
CCOc1cccc(C2C=C(c3ccc4c(c3)OCO4)NC(c3ccc(Br)cc3)N2)c1O (stereo not given),-,.,-[0.0914 µM],.,.
SMILES,rTrxR1 inhibitor,GALK inh,TrxR1 substrate,USP1-UAF1 inh,FBPA coupling cs
N#CC(C#N)=C1C=CC=CN1/C(=C\c1ccco1)C(=O)c1ccccc1,1.58µM,-,-,-,-
Cc1sc(NC(=O)c2ccco2)c(C(c2cccnc2)N2CCCC2)c1C (stereo not given),7.9µM,-,-,-,-
COc1ccc(C(OCCN2CCC[C@H](C(=O)O)C2)(c2ccc(OC)cc2)c2ccc(OC)cc2)cc1,.,.,.,.,-
COc1ccccc1C1=Nn2c(nnc2-c2cccc(OC)c2OC)SC1,.,.,.,.,-
COc1ccc(N2CSC3=C(C#N)C(c4cccc(OC)c4OC)CC(=O)N3C2)cc1 (stereo not given),?,-,-,-,-
C=C(C)C(=O)N1CC2(CC(c3cccc(NC(=O)/C=C\C=C/C)c3)=NO2)C[C@H]1C(N)=O (stereo not given in full),20µM,-,-,-,-
CC(C)Cc1nc(S(=O)(=O)c2ccc(Cl)cc2)c(N2CCOCC2)o1,8.91µM,-,-,-,-
